High-throughput results deposited in PubChem by The Scripps Research Institute Molecular Screening Center.
The list is not random: actives were taken first. Their share in the collection is about 2.8%.
S1P1 ag: S1P1 (human) receptor agonism | activation, % at 4.5 µM | S1P1 agonist cell-based reporter assay | P21453 | 1.5% of 16,000 active; in the data active = activation above about 80%
TLR4 MyD88 blk: inhibitors of human TLR4-MyD88 binding; O00206; inhibition, % at 10 µM; 0.06% of 16,000 active; AID 811; Cell-based TLR4-MyD88 binding inhibition assay; in the data active = inhibition above about 45%
rat GALR2 ag: activates the rat galanin receptor 2; O08726; cell-based GALR2 agonist screen; activation, % at 10 µM; 0.5% of 16,000 active; in the data active = activation above about 15%
KOR antag MB: blocks the human kappa opioid receptor, Maybridge compounds; AID 652031; 0.4% of 16,000 active; inhibition, % at 9 µM; OPRK1 cells, antagonist mode, fluorescence readout; P41145; in the data active = inhibition above about 50%
PME-1 Maybridge: Maybridge compound blocking human PME-1. Q9Y570. recombinant PME-1, FP-Rh probe fluorescence polarization. inhibition, % at 9 µM. 0.5% of 16,000 active. AID 2291; in the data active = inhibition above about 30%
Target sequence (Q9Y570 whole entry, looked up): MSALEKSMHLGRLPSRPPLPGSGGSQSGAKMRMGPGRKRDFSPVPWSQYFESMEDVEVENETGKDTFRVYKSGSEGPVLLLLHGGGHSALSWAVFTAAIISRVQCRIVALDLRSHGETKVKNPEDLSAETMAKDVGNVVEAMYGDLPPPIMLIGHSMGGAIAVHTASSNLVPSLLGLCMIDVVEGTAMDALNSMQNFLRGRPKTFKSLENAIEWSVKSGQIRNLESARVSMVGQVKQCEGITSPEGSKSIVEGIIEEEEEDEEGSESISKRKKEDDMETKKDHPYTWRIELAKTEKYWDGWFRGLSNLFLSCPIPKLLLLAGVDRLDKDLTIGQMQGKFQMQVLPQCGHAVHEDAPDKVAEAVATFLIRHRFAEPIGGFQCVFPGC
* marks the source's active call; other numbers are inactive results; nt = no result given.

SMILES | S1P1 ag | TLR4 MyD88 blk | rat GALR2 ag | KOR antag MB | PME-1 Maybridge
O=C(Oc1cccc(C(F)(F)F)c1)c1ccc(-c2cccs2)s1 | 8 | -7 | -7 | 12 | -5
CCn1nc(C)cc1-c1nnc(SCc2ccc(C(F)(F)F)cc2)o1 | 97* | 0 | -7 | 9 | 1
Cc1noc(C)c1NC(=O)NCCN1CCN(Cc2ccccc2)CC1 | -5 | 3 | -6 | -7 | -1
O=C(CSc1nnnn1-c1ccccc1)NC1Cc2ccccc2C1 | -2 | -9 | -6 | 8 | 1
CCOC(=O)/C(C#N)=C\c1ccncc1 | -9 | -2 | -8 | -5 | -2
CCOc1ccc2nc(NC(=O)c3ccc([N+](=O)[O-])o3)sc2c1 | -1 | 7 | -6 | -14 | 0
O=C(Nc1ccccc1)Nc1ccc(Oc2cccc(C(F)(F)F)c2)nc1 | 87* | 2 | -6 | 0 | -80
Cc1ccc(S(=O)(=O)NC(=O)Nc2ccccc2N2CCCCC2)cc1 | -4 | -5 | -8 | 18 | 4
COc1ccc(/C=N/O)cc1OC1CCCC1 | -9 | 7 | -5 | 9 | 2
O=C(CN1CCCCC1)Nc1cc(C(F)(F)F)cc(C(F)(F)F)c1 | -12 | -8 | -12 | -9 | 0
COc1cccc(/C=C(\C#N)c2ccc([N+](=O)[O-])cc2)c1OC | -2 | -3 | -11 | 69* | -2
Cc1cc(-c2n[nH]c(=S)n2C)nn1-c1ccc([N+](=O)[O-])cc1 | 100* | 3 | -1 | -19 | 2
Clc1ccc(-c2nc(CN3CCOCC3)cs2)cc1 | 102* | 2 | -11 | -13 | 7
O=S(=O)(NCc1ccccc1)c1cc(Br)c(Br)s1 | 0 | 5 | -2 | 10 | 74*
COc1ccc(C(=O)CC(C(=O)c2ccccc2)c2ccccc2)cc1 (configuration not stated) | 102* | -10 | -10 | 20 | -2
CC(C)(C)c1ccc(Oc2ccc(NC(=O)c3ccco3)cn2)cc1 | 38 | 0 | -3 | 11 | 3
Cc1nnsc1C(=O)Oc1ccccc1N1CCCCC1 | 3 | 3 | -6 | 0 | -1
O=C(Nc1ccc(Oc2cccc(C(F)(F)F)c2)nc1)c1ccc2c(c1)CCO2 | 90* | -6 | -1 | -8 | -7
CCCCCC[n+]1ccccc1/C=C\c1cccs1 | -20 | -12 | -7 | -9 | -2
O=c1ccc([N+](=O)[O-])cn1C1CCCCO1 (configuration not stated) | 94* | 22 | -4 | 4 | 2
COc1cccc(C2CN=NC23Cc2ccccc2C3=O)c1 (configuration not stated) | 5 | -2 | -4 | 6 | 1
N#C/C(=C\Nc1cc(C(F)(F)F)cc(C(F)(F)F)c1)S(=O)(=O)Cc1ccc(Cl)cc1 | 100* | -1 | -9 | 18 | -1
O=C1NCCCCC1Nc1c([N+](=O)[O-])cc(C(F)(F)F)cc1[N+](=O)[O-] (configuration not stated) | 2 | 4 | -6 | -5 | 10
Cc1ccc([N+](=O)[O-])c(NS(=O)(=O)c2cc(Cl)c(Cl)cc2Cl)c1 | 87* | 3 | -7 | 20 | 9
CCOC(=O)C1CCCN(C(=O)c2ccc(OC)c(OC)c2)C1 (configuration not stated) | 1 | 5 | -6 | 13 | 6
SMILES | S1P1 ag | TLR4 MyD88 blk | rat GALR2 ag | KOR antag MB | PME-1 Maybridge
COc1ccc(C(C)=O)cc1COn1c(-c2ccccc2)nc2ccccc2c1=O | 4 | 5 | -6 | -13 | 3
COc1ccccc1NC(=O)NCCN1CCN(Cc2ccccc2)CC1 | -11 | 4 | -8 | 80* | 8
COc1ccc(-c2nc(-c3cccc(C)c3)no2)cc1OC | 97* | -7 | -9 | 16 | 1
Cc1nc(-c2cc(C#N)c(NCc3ccccc3)nc2C)cs1 | 85* | 8 | -1 | -40 | 0
CSc1nc(-c2cccs2)cc(C(F)(F)F)c1C#N | -13 | -6 | 31* | -9 | -3
COc1cc2c(=O)n(Cc3cccs3)c(=S)[nH]c2c(OC)c1OC | -3 | 5 | -4 | 8 | 4
CC(=O)N1CCC(C(=O)O/N=C(\N)c2ccc(Cl)cc2)CC1 | 17 | 11 | -3 | 126* | 4
COc1ccc(CSCC(=O)Nc2ccc(F)c(Cl)c2)c(Cl)c1OC | -4 | 1 | -4 | -15 | -3
CCOC(=O)c1csc(Nc2ccncc2)n1 | -2 | 10 | -5 | 11 | 1
CCOC(=O)c1csc(N/N=C2\CCc3ccccc32)n1 | -12 | -4 | -7 | -8 | 61*
CC12CCC(=O)C=C1CCC2=O (configuration not stated) | 3 | 53* | -3 | -10 | 3
CN1c2ccsc2C(=O)/C(=N\Nc2cccc(C(F)(F)F)c2)S1(=O)=O | 87* | 11 | -8 | -4 | 0
Cc1c(C#N)sc(C#N)c1O | 1 | 0 | -1 | 7 | 1
Cc1cc(NC(=O)c2cc(-c3ccccc3)c(C(F)(F)F)s2)on1 | -5 | -7 | -4 | 4 | -2
N#C/C(=C\c1c(Cl)cccc1Cl)C(=O)Nc1ccc(F)c(Cl)c1 | 31 | -5 | 20* | 43 | -54
CCOC(=O)c1c(C)csc1NC(=O)Nc1c(Cl)cccc1Cl | 17 | 0 | -6 | -39 | 3
CCOC(=O)c1ccc(N2CC3CCCCN3C2c2cccc(OC)c2O)cc1 (configuration not stated) | 8 | -1 | -5 | 60* | 3
Cc1onc(-c2ccccc2)c1NC(=O)Nc1ccc(-n2ccc(C(F)(F)F)n2)cc1 | 98* | 3 | -7 | 8 | -38
Nc1ccccc1C(=O)N/N=C/c1ccccc1O | -17 | -9 | 0 | -11 | 4
O=C1NNC(SCc2ccc(Br)cc2)=Nc2ccccc21 | 96* | -8 | -6 | 0 | 0
N#C/C(=C\C=C\c1ccccc1)c1ccc([N+](=O)[O-])cc1 | 25 | 5 | 7 | 17 | -1
Cc1cc(N=Nc2ccc(Cl)cc2)cc(CN2CCOCC2)c1O | 95* | 6 | -2 | 22 | 4
COc1ccc(-c2nc(-c3ccc(OS(=O)(=O)N(C)C)cc3)no2)cc1OC | 107* | nt | -12 | 5 | -5
COc1ccc(/C=N/N=C(\N)SCc2ccc(F)cc2)cc1 | 10 | nt | -8 | 8 | 2
O=C(Nc1cccnc1)c1ccc(Cl)cc1 | -18 | -7 | -5 | 8 | -1
SMILES | S1P1 ag | TLR4 MyD88 blk | rat GALR2 ag | KOR antag MB | PME-1 Maybridge
CC(C)(C)C(C)(C#N)Nc1ccc(Cl)cc1 (configuration not stated) | -6 | 8 | 45* | 2 | 3
Cc1cc(OCc2nnc(-c3ccc4ccccc4c3)o2)c2nncn2n1 | -2 | 17 | -7 | 8 | 3
CN1C2CCC1CC(NC(=O)CS(=O)(=O)c1ccc(F)cc1F)C2 (configuration not stated) | -14 | -29 | -7 | 7 | 2
O=C(OC1OCCOC1OC(=O)c1ccc([N+](=O)[O-])cc1)c1ccc([N+](=O)[O-])cc1 (configuration not stated) | -1 | 0 | -6 | -19 | 3
COc1ccc(/C=C/c2nc(-c3ccc(OS(=O)(=O)N(C)C)cc3)no2)c(Cl)c1OC | 16 | 5 | -7 | 8 | -9
CCOC(=O)Cn1c(=O)c(-c2nc(-c3ccc(Cl)cc3)cs2)cn(C(C)C)c1=O | 10 | 0 | 16* | -2 | 0
